PubChem BioAssay
Calls of active or inactive are those of the source.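 How the source made its calls, unless noted: active means NADPH fluorescence slope more negative than the mean of all samples by about 3 SD, 99.7% confidence; inactive means the rest.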

Assays:
[1] = inhibitors of TNFa-induced NFkB p65 translocation, primary screen, imaging, HUVEC, MLSMR starter and 10KST1 sets (AID 438;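 active means inhibition above 20% together with a positive visual image hit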;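 further: compound added about 3h40 before a 20 min TNFalpha stimulation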;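 on inhibition: signal is the nuclear over cytoplasmic p65 intensity ratio per well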); settings: HUVEC TNFa-induced p65 nuclear translocation; cell count: measured here: nuclei count (cytotoxicity indicator), at 2.08 µM; inhibition: at 2 µM, stronger effect = higher value, 0% TNFa-plus-vehicle, 100% no-TNFa wells
[2] = reduction of polyQ htt aggregates in cells – imaging, exon1htt(103Q)mCFP cells, high-content imaging, primary screen (AID 483;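 active means visual image review flags a hit and inhibition of aggregation exceeds 20%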;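 further: compound exposure lasted 3 days before fixation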;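 on nuclei count: percent of the per-plate median nuclei count of sample wells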); settings: exon1htt(103Q)mCFP cell line, aggregate imaging, at 2 µM; inhibition of aggregation: stronger effect = higher value; nuclei count: measured here: cell count, toxicity
[3] = endothelial E-selectin expression blockers – imaging, HUVEC, immunofluorescence, MLSMR starter and 10KST1 sets, primary screen (AID 487;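 active means visually confirmed hit in the image check and inhibition above 20%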;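 on inhibition: signal is fraction of cell area covered by stained E-selectin grains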;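 on nuclei count: 100% = median nuclei count of all wells on the same plate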); settings: HUVEC TNFalpha-induced E-selectin immunofluorescence imaging, at 2 µM; inhibition: stronger effect = higher value; nuclei count: measured here: cell number, toxicity
[4] = target: Voltage-gated potassium channel subunit beta-2 (Rattus norvegicus) (UniProt P62483); test: inhibitors of rat Kvbeta2 reductase activity – biochemical, NADPH fluorescence, primary screen (AID 622;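 active means fluorescence slope higher than the sample average by over 3 SD, cut at about -0.22 in these data, passing the limit was not always enough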;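 further: slope of raw intensity against log time taken from 70 to 1610 s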); settings: recombinant KvBeta, 4-cyanobenzaldehyde reduction, at 10 µM, stronger effect = higher value
[5] = target: Voltage-gated potassium channel subunit beta-2 (Rattus norvegicus) (UniProt P62483); test: enhancers of rat Kvbeta2 NADPH turnover – biochemical, NADPH fluorescence, primary screen (AID 623); settings: Recombinant KvBeta, NADPH fluorescence decrease slope, 10 min; at 10 µM; stronger effect = lower value;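 further: fluorescence intensity change per second fitted from 20 to 320 s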
[6] = target: Alpha-2C adrenergic receptor (Homo sapiens) (UniProt P18825); test: compounds altering alpha2C-coupled GIRK flux – cell-based, HEK293 alpha2C/GIRK1/2, thallium flux, primary screen (AID 624;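 active means fluorescence slope after compound addition differing from the mean of all screened samples at 99.7% confidence, in either direction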;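 further: slope of fluorescence ratio to pre-addition baseline per second over 15 to 24 s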); settings: thallium flux BTC fluorescence, at 10 µM, actives lie on both sides
[7] = blockers of RIG-like receptor reporter activation – cell-based, Sendai virus stimulus, luciferase, 10K MLSCN set, TLR/RLR signaling modifier project, primary screen (AID 602276;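 active means inhibition at or above 50% at 10 µM; inactive means inhibition below 50%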;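 further: firefly luciferase from ISG56 promoter only with Renilla not read in this screen; 0% = Sendai virus plus DMSO and 100% = medium plus DMSO without virus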); settings: HEK293 RL24 IRF3 luciferase reporter, at 10 µM, stronger effect = higher value
[8] = TLR3 IRF3 reporter activation blockers – cell-based, poly I:C stimulus, luciferase, 10K MLSCN set, primary screen (AID 602277;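 active means inhibition of the reporter signal at or above 50%; inactive means inhibition below 50%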); settings: HEK293-TLR3 RL24 IRF3 luciferase reporter, at 10 µM, stronger effect = higher value

Sequence of Voltage-gated potassium channel subunit beta-2 (Rattus norvegicus) (P62483 whole entry, looked up): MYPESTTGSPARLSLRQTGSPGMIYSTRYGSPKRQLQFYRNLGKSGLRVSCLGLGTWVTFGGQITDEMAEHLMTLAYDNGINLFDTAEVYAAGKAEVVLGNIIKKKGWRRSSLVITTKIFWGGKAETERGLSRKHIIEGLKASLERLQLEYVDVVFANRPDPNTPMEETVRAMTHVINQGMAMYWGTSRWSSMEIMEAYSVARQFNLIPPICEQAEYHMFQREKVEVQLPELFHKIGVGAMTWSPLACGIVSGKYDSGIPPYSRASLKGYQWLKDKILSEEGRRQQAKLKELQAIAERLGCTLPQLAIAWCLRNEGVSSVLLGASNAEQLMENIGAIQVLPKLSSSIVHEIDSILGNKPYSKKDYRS
Sequence of Alpha-2C adrenergic receptor (Homo sapiens) (P18825 whole entry, looked up): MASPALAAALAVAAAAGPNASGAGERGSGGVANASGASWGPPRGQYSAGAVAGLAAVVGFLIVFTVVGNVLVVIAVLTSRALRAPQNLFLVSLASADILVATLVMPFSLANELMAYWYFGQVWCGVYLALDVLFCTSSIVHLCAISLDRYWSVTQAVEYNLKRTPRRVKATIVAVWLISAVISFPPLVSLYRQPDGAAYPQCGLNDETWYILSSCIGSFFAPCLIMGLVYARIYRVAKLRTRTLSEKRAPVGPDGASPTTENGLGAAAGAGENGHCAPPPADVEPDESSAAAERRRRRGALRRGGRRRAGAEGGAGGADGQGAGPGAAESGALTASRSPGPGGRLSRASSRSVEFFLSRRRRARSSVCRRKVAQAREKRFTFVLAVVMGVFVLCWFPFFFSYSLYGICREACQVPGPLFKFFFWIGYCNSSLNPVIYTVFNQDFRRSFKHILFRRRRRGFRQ

| Compound | cell count [1] | inhibition [1] | inhibition of aggregation [2] | nuclei count [2] | inhibition [3] | nuclei count [3] | fluorescence slope [4] | NADPH fluorescence slope [5] | slope [6] | inhibition [7] | inhibition [8] |
| --- | --- | --- | --- | --- | --- | --- | --- | --- | --- | --- | --- |
| COc1cccc(-c2nnn(CC(=O)O)n2)c1 | 472 | -5.1% (inactive) | -19.3% (inactive) | 90.3% | -118% (inactive) | 233% | -0.468 (inactive) | 2.6e-06 (inactive) | 0.00693 (inactive) | 6.2% (inactive) | 43.8% (inactive) |
| CC(=O)Nc1ccc(S(=O)(=O)N2CCN=C2C)cc1 | 246 | 7.6% (inactive) | 14.3% (inactive) | 86.3% | -31.5% (inactive) | 83.1% | -0.62 (inactive) | -1.6e-05 (inactive) | 0.00377 (inactive) | 3.93% (inactive) | 19.7% (inactive) |
| O=c1[nH]c(CN2CCN(Cc3ccccc3)CC2)nc2sc3c(c12)CCC3 | 406 | -0.4% (inactive) | -0.1% (inactive) | 109% | -73% (inactive) | 99.5% | -0.596 (inactive) | -3e-05 (inactive) | 0.00576 (inactive) | 3.63% (inactive) | 17.7% (inactive) |
| Cc1cc(O)c(-c2cc(C(=O)Nc3ccc(S(=O)(=O)N4CCOCC4)cc3)[nH]n2)cc1C | 499 | 5.8% (inactive) | -6.9% (inactive) | 100% | -62.7% (inactive) | 153% | -0.584 (inactive) | -1.4e-05 (inactive) | 0.00629 (inactive) | -12.1% (inactive) | -24.7% (inactive) |
| CC1C(=O)C(C)C(c2cccs2)NC1c1cccs1 (centres undefined) | 295 | -1.4% (inactive) | 10.2% (inactive) | 68.6% | 13.7% (inactive) | 87.4% | -0.501 (inactive) | 9.3e-06 (inactive) | 0.00548 (inactive) | 3.78% (inactive) | 3.34% (inactive) |
| COc1ccc(C2c3c(oc4ccccc4c3=O)C(=O)N2Cc2ccncc2)cc1OC (centres undefined) | 665 | -2.6% (inactive) | -6.6% (inactive) | 108% | -9.9% (inactive) | 115% | -0.315 (inactive) | -4.9e-05 (inactive) | 0.00493 (inactive) | 14.3% (inactive) | 18.9% (inactive) |
| Cc1[nH]c(C(=O)N2CCCCC2)c(C)c1C(=O)NC1CCCCC1 | 425 | 0.5% (inactive) | 6.3% (inactive) | 97.4% | -49.8% (inactive) | 123% | -0.528 (inactive) | 2.6e-05 (inactive) | 0.00631 (inactive) | 5.02% (inactive) | 4.54% (inactive) |
| CCc1ccc(N2CC(C(=O)OCC(=O)Nc3cc(C)on3)CC2=O)cc1 (centres undefined) | 465 | 5.3% (inactive) | -4.7% (inactive) | 102% | -6.8% (inactive) | 92.3% | -0.368 (inactive) | -2.5e-05 (inactive) | 0.00565 (inactive) | 5.09% (inactive) | 20.1% (inactive) |
| COc1ccc(S(=O)(=O)N2CCC(C(=O)NCc3ccco3)CC2)cc1 | 245 | -0.2% (inactive) | 1.8% (inactive) | 99.6% | -290% (inactive) | 114% | -0.418 (inactive) | -2.7e-05 (inactive) | 0.00415 (inactive) | 7.79% (inactive) | 9.56% (inactive) |
| N#CCCCCn1c(-c2cncs2)nc2ccccc21 | 431 | 14.1% (inactive) | 3.5% (inactive) | 101% | 22.2% (inactive) | 107% | -0.385 (inactive) | -4.5e-05 (inactive) | 0.00375 (inactive) | 14.5% (inactive) | 15.9% (inactive) |
| COc1c(C(=O)Nc2c(C)n(C)n(-c3ccccc3)c2=O)ccc2ccccc12 | 239 | -1.7% (inactive) | 16.4% (inactive) | 63.2% | -68.7% (inactive) | 117% | -0.512 (inactive) | -3.9e-05 (inactive) | 0.00486 (inactive) | 6.79% (inactive) | 11.2% (inactive) |
| CC(=O)Nc1ccc(S(=O)(=O)Nc2nc3c(s2)CCCC3)cc1 | 638 | -2.1% (inactive) | 41.1% (inactive) | 95.3% | -46.9% (inactive) | 108% | -0.54 (inactive) | -4.4e-05 (inactive) | 0.00526 (inactive) | 5.19% (inactive) | -2.08% (inactive) |
| COc1ccc(N2C(=O)CC(N3CCN(c4ccccc4F)CC3)C2=O)cc1 (centres undefined) | 698 | -8.7% (inactive) | -1.9% (inactive) | 108% | 32.2% (inactive) | 84.3% | -0.538 (inactive) | -2.3e-05 (inactive) | 0.00511 (inactive) | 6.58% (inactive) | 10.1% (inactive) |
| O=S(=O)(c1ccccc1)c1nc(-c2ccco2)oc1NCCCN1CCOCC1 | 548 | 0% (inactive) | -3% (inactive) | 88.3% | -73.7% (inactive) | 124% | -0.502 (inactive) | 1.1e-05 (inactive) | 0.0038 (inactive) | 0.535% (inactive) | 4.26% (inactive) |
| Cc1cccc(Cc2c(C)nc3nc(SCC(=O)NCc4ccco4)nn3c2C)c1 | 389 | 0.3% (inactive) | 5.8% (inactive) | 85.7% | -79.7% (inactive) | 101% | -0.463 (inactive) | -5.1e-07 (inactive) | 0.00687 (inactive) | 10.8% (inactive) | 27.6% (inactive) |
| COc1ccc(Nc2ncnc3c2cnn3-c2ccccc2)cc1OC | 761 | -15.1% (inactive) | -26.1% (inactive) | 84.3% | -10% (inactive) | 103% | -0.366 (inactive) | 1.2e-05 (inactive) | 0.00554 (inactive) | -10.2% (inactive) | -29.8% (inactive) |
| Cc1ccc(-c2oc3ccccc3c(=O)c2O)cc1 | 559 | -12% (inactive) | -15.8% (inactive) | 15.8% | 2.6% (inactive) | 105% | -0.0172 (active) | -2.7e-06 (inactive) | 0.00718 (inactive) | -10.6% (inactive) | -26.8% (inactive) |
| CCn1nccc1C(=O)Nc1cc(Cl)ccc1Cl | 633 | 8.3% (inactive) | 6.7% (inactive) | 57.3% | 22.2% (inactive) | 106% | -0.385 (inactive) | -5e-05 (inactive) | 0.00378 (inactive) | 1.68% (inactive) | 15.9% (inactive) |
| N#Cc1cnc(SCC(=O)c2ccccc2)nc1N | 682 | -10.7% (inactive) | 8.2% (inactive) | 63.1% | -20.8% (inactive) | 120% | -0.402 (inactive) | -2.9e-05 (inactive) | 0.00488 (inactive) | 4.13% (inactive) | -24.8% (inactive) |
